Source: PMC7862700, “An all-to-all approach to the identification of sequence-specific readers for epigenetic DNA modifications on cytosine”

Key:
Experiment in all cases: DAPPL (digital affinity profiling via proximity ligation, sequencing); 10 mM Tris-HCl pH 7.5, 50 mM NaCl, 1 mM DTT, 4% glycerol, room temperature, 30 min; GST-TFs on glutathione beads, 16-mer random dsDNA library, 0.1% formaldehyde crosslink after washing; high values mean tight binding
Conditions in all cases: protein: recombinant; tags: N-terminal GST; dsDNA, one strand shown
[1] = molecular target: T1, ERF (Homo sapiens, UniProt P50548 1-548)
T1 sequence: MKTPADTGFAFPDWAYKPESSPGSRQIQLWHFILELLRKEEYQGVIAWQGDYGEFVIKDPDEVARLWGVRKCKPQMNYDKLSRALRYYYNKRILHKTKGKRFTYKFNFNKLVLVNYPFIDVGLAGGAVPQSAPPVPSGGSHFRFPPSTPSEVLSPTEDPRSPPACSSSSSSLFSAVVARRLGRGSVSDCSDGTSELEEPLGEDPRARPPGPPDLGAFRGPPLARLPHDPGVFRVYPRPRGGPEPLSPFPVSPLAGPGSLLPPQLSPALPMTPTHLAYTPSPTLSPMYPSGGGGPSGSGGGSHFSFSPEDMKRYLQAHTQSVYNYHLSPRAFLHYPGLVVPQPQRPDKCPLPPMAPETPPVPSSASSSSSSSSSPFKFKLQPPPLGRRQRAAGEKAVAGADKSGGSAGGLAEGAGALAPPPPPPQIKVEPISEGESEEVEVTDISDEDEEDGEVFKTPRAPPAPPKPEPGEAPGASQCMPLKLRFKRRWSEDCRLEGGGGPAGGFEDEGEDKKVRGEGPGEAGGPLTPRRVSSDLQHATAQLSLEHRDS
Method in brief: (§1)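 GST fusions of human transcription factors were expressed in yeast and captured with glutathione beads. Once given DNA barcodes and pooled alongside a tag-only sample, they were incubated for 30 min at room temperature with 200 nmole of a random double-stranded 16-mer DNA library in Tris/NaCl/DTT/glycerol buffer, then washed, crosslinked (0.1% formaldehyde), proximity-ligated, PCR-amplified and sequenced on an Illumina NextSeq500. The binding signal of each hexamer is its read frequency for a factor divided by its frequency for the tag-only sample.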

[2] = molecular target: T2, ETV3L (Homo sapiens, UniProt Q6ZN32 1-361)
T2 sequence: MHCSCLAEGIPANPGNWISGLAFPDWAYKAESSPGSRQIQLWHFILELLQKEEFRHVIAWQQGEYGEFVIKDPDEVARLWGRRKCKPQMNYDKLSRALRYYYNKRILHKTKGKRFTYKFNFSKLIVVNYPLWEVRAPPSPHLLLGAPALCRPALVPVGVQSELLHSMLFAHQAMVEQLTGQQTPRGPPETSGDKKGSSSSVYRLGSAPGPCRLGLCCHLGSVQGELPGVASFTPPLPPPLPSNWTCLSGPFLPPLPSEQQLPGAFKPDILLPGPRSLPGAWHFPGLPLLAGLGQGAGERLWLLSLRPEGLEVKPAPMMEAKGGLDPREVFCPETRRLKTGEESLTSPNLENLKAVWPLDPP
Method in brief: as §1

[3] = molecular target: T3, ETS2 (Homo sapiens, UniProt P15036 1-469)
T3 sequence: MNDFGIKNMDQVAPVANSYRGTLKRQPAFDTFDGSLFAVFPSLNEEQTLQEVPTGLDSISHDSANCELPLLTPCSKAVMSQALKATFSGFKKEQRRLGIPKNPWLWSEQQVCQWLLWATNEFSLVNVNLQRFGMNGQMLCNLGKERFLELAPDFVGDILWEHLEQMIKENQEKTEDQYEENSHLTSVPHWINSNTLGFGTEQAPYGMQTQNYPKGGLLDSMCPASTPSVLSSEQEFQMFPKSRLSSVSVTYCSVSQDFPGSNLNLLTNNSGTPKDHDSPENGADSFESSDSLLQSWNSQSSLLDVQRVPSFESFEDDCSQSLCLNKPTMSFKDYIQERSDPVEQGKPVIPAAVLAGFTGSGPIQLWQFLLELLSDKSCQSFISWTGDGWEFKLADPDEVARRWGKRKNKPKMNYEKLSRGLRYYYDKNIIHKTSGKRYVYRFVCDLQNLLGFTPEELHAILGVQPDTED
Method in brief: as §1

[4] = molecular target: T4, SPDEF (Homo sapiens, UniProt O95238 1-335)
T4 sequence: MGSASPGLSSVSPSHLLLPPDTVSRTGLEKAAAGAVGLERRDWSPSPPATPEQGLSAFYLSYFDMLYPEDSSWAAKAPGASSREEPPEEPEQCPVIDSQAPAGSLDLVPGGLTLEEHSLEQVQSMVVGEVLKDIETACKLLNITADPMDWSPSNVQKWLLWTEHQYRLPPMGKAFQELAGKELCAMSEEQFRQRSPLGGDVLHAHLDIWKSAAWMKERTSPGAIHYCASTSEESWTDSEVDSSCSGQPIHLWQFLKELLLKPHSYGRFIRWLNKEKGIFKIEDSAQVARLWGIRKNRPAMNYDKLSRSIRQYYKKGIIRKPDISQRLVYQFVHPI
Method in brief: as §1

[5] = molecular target: T5, ETV7 (Homo sapiens, UniProt Q9Y603 1-341)
T5 sequence: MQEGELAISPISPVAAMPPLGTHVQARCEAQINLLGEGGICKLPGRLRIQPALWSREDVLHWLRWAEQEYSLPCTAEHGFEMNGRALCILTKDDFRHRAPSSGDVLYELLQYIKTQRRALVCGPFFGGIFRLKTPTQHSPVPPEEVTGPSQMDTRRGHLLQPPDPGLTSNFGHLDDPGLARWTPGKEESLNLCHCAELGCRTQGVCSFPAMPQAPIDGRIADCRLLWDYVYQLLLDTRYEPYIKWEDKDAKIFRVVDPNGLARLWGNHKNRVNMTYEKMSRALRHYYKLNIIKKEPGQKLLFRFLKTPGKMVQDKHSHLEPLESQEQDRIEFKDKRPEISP
Method in brief: as §1

[6] = molecular target: T6, ELF5 (Homo sapiens, UniProt Q9UKW6-2 1-255)
T6 sequence: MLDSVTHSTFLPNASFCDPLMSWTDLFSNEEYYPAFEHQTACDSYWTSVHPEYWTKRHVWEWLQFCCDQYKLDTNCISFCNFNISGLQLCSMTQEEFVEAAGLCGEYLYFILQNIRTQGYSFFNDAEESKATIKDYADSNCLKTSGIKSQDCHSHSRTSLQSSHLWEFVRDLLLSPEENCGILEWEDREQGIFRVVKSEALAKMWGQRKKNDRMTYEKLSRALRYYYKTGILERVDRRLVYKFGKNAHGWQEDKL
Method in brief: as §1

[7] = molecular target: T7, ETV3 (Homo sapiens, UniProt P41162-2 1-143)
T7 sequence: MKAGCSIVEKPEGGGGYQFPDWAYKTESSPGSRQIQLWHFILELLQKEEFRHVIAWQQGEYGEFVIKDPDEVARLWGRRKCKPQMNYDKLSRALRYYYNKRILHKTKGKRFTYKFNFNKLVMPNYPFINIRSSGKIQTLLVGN
Method in brief: as §1

[8] = molecular target: ETV6 (Homo sapiens, UniProt P41212 1-452)
Chain of ETV6 (P41212 whole entry): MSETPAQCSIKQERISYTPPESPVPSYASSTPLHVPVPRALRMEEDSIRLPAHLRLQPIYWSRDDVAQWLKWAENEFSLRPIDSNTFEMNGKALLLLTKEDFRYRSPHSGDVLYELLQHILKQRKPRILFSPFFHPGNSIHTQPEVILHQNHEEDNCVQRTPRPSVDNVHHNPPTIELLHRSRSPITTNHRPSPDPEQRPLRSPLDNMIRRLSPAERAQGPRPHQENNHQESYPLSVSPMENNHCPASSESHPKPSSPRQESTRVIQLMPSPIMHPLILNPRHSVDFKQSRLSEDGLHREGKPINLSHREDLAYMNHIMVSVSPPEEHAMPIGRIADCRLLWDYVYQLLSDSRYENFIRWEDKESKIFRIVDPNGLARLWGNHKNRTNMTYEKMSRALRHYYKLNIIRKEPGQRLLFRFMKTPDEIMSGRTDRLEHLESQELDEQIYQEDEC
Method in brief: as §1

Row | Sequence | binding signal [1] | binding signal [2] | binding signal [3] | binding signal [4] | binding signal [5] | binding signal [6] | binding signal [7] | binding signal [8]
1 | TTGGGG | 1.39 fold enrichment (6-mer frequency, TF over GST control) | 1.3 fold enrichment (6-mer frequency, TF over GST control) | 1.25 fold enrichment (6-mer frequency, TF over GST control) | 1.17 fold enrichment (6-mer frequency, TF over GST control) | 1.12 fold enrichment (6-mer frequency, TF over GST control) | 1.14 fold enrichment (6-mer frequency, TF over GST control) | 1.13 fold enrichment (6-mer frequency, TF over GST control) | 1.26 fold enrichment (6-mer frequency, TF over GST control)
2 | GTAATA | 1.12 fold enrichment (6-mer frequency, TF over GST control) | 1.16 fold enrichment (6-mer frequency, TF over GST control) | 1.11 fold enrichment (6-mer frequency, TF over GST control) | 1.16 fold enrichment (6-mer frequency, TF over GST control) | 1.29 fold enrichment (6-mer frequency, TF over GST control) | 1.2 fold enrichment (6-mer frequency, TF over GST control) | 1.06 fold enrichment (6-mer frequency, TF over GST control) | 1.16 fold enrichment (6-mer frequency, TF over GST control)
3 | CTTTTC | 1.33 fold enrichment (6-mer frequency, TF over GST control) | 1.48 fold enrichment (6-mer frequency, TF over GST control) | 1.33 fold enrichment (6-mer frequency, TF over GST control) | 1.49 fold enrichment (6-mer frequency, TF over GST control) | 1.49 fold enrichment (6-mer frequency, TF over GST control) | 1.58 fold enrichment (6-mer frequency, TF over GST control) | 1.69 fold enrichment (6-mer frequency, TF over GST control) | 1.57 fold enrichment (6-mer frequency, TF over GST control)
4 | CTTGTA | 1.45 fold enrichment (6-mer frequency, TF over GST control) | 1.26 fold enrichment (6-mer frequency, TF over GST control) | 1.44 fold enrichment (6-mer frequency, TF over GST control) | 1.45 fold enrichment (6-mer frequency, TF over GST control) | 1.17 fold enrichment (6-mer frequency, TF over GST control) | 1.36 fold enrichment (6-mer frequency, TF over GST control) | 1.48 fold enrichment (6-mer frequency, TF over GST control) | 1.37 fold enrichment (6-mer frequency, TF over GST control)
5 | CCATAT | 1.23 fold enrichment (6-mer frequency, TF over GST control) | 1.27 fold enrichment (6-mer frequency, TF over GST control) | 1.22 fold enrichment (6-mer frequency, TF over GST control) | 1.33 fold enrichment (6-mer frequency, TF over GST control) | 1.16 fold enrichment (6-mer frequency, TF over GST control) | 1.24 fold enrichment (6-mer frequency, TF over GST control) | 1.19 fold enrichment (6-mer frequency, TF over GST control) | 1.15 fold enrichment (6-mer frequency, TF over GST control)
6 | TAGCCC | 1.18 fold enrichment (6-mer frequency, TF over GST control) | 1.11 fold enrichment (6-mer frequency, TF over GST control) | 1.14 fold enrichment (6-mer frequency, TF over GST control) | 1.3 fold enrichment (6-mer frequency, TF over GST control) | 1.05 fold enrichment (6-mer frequency, TF over GST control) | 1.07 fold enrichment (6-mer frequency, TF over GST control) | 1.24 fold enrichment (6-mer frequency, TF over GST control) | 1.04 fold enrichment (6-mer frequency, TF over GST control)
7 | CCTGTT | 1.66 fold enrichment (6-mer frequency, TF over GST control) | 1.79 fold enrichment (6-mer frequency, TF over GST control) | 1.8 fold enrichment (6-mer frequency, TF over GST control) | 2.09 fold enrichment (6-mer frequency, TF over GST control) | 1.63 fold enrichment (6-mer frequency, TF over GST control) | 2.1 fold enrichment (6-mer frequency, TF over GST control) | 1.9 fold enrichment (6-mer frequency, TF over GST control) | 1.73 fold enrichment (6-mer frequency, TF over GST control)
8 | ATACAG | 1.16 fold enrichment (6-mer frequency, TF over GST control) | 1.1 fold enrichment (6-mer frequency, TF over GST control) | 1.17 fold enrichment (6-mer frequency, TF over GST control) | 1.21 fold enrichment (6-mer frequency, TF over GST control) | 1.18 fold enrichment (6-mer frequency, TF over GST control) | 1.17 fold enrichment (6-mer frequency, TF over GST control) | 1.18 fold enrichment (6-mer frequency, TF over GST control) | 1.12 fold enrichment (6-mer frequency, TF over GST control)
9 | ATCTCC | 1.47 fold enrichment (6-mer frequency, TF over GST control) | 1.46 fold enrichment (6-mer frequency, TF over GST control) | 1.5 fold enrichment (6-mer frequency, TF over GST control) | 1.68 fold enrichment (6-mer frequency, TF over GST control) | 1.31 fold enrichment (6-mer frequency, TF over GST control) | 1.53 fold enrichment (6-mer frequency, TF over GST control) | 1.44 fold enrichment (6-mer frequency, TF over GST control) | 1.51 fold enrichment (6-mer frequency, TF over GST control)
10 | ATCGCC | 1.27 fold enrichment (6-mer frequency, TF over GST control) | 1.32 fold enrichment (6-mer frequency, TF over GST control) | 1.3 fold enrichment (6-mer frequency, TF over GST control) | 1.12 fold enrichment (6-mer frequency, TF over GST control) | 1.03 fold enrichment (6-mer frequency, TF over GST control) | 1.25 fold enrichment (6-mer frequency, TF over GST control) | 1.14 fold enrichment (6-mer frequency, TF over GST control) | 1.28 fold enrichment (6-mer frequency, TF over GST control)
11 | CTGCTT | 1.67 fold enrichment (6-mer frequency, TF over GST control) | 1.7 fold enrichment (6-mer frequency, TF over GST control) | 1.63 fold enrichment (6-mer frequency, TF over GST control) | 1.67 fold enrichment (6-mer frequency, TF over GST control) | 1.57 fold enrichment (6-mer frequency, TF over GST control) | 1.64 fold enrichment (6-mer frequency, TF over GST control) | 1.75 fold enrichment (6-mer frequency, TF over GST control) | 1.71 fold enrichment (6-mer frequency, TF over GST control)
12 | TCATTT | 1.37 fold enrichment (6-mer frequency, TF over GST control) | 1.47 fold enrichment (6-mer frequency, TF over GST control) | 1.41 fold enrichment (6-mer frequency, TF over GST control) | 1.22 fold enrichment (6-mer frequency, TF over GST control) | 1.37 fold enrichment (6-mer frequency, TF over GST control) | 1.32 fold enrichment (6-mer frequency, TF over GST control) | 1.3 fold enrichment (6-mer frequency, TF over GST control) | 1.35 fold enrichment (6-mer frequency, TF over GST control)
13 | ACATAT | 1.34 fold enrichment (6-mer frequency, TF over GST control) | 1.29 fold enrichment (6-mer frequency, TF over GST control) | 1.27 fold enrichment (6-mer frequency, TF over GST control) | 1.38 fold enrichment (6-mer frequency, TF over GST control) | 1.37 fold enrichment (6-mer frequency, TF over GST control) | 1.2 fold enrichment (6-mer frequency, TF over GST control) | 1.28 fold enrichment (6-mer frequency, TF over GST control) | 1.21 fold enrichment (6-mer frequency, TF over GST control)
14 | GCTCCT | 1.54 fold enrichment (6-mer frequency, TF over GST control) | 1.61 fold enrichment (6-mer frequency, TF over GST control) | 1.45 fold enrichment (6-mer frequency, TF over GST control) | 1.54 fold enrichment (6-mer frequency, TF over GST control) | 1.43 fold enrichment (6-mer frequency, TF over GST control) | 1.44 fold enrichment (6-mer frequency, TF over GST control) | 1.37 fold enrichment (6-mer frequency, TF over GST control) | 1.5 fold enrichment (6-mer frequency, TF over GST control)
15 | CTTTTT | 1.31 fold enrichment (6-mer frequency, TF over GST control) | 1.35 fold enrichment (6-mer frequency, TF over GST control) | 1.31 fold enrichment (6-mer frequency, TF over GST control) | 1.32 fold enrichment (6-mer frequency, TF over GST control) | 1.37 fold enrichment (6-mer frequency, TF over GST control) | 1.31 fold enrichment (6-mer frequency, TF over GST control) | 1.24 fold enrichment (6-mer frequency, TF over GST control) | 1.3 fold enrichment (6-mer frequency, TF over GST control)
